# Most compounds without a hit are left out; they make up all but 7.3% or so of the library.
# ELG1 genotox: genotoxicity induction in ELG1-luciferase HEK293T cells. hit rate 1.3% among 330,000. HEK293T ELG1-luciferase reporter, luminescence, 16 h. Potency, µM (titrated, usually from 46 µM), for inactives: at the highest dose activity change, positive = activation, usual class: activators; further: % of control where 0% means no effect; nearly all actives have a fitted effect of over 60% in size
#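 DMSO vehicle served as control against compound-treated ELG1-luciferase HEK293T cells; exposure lasted 16 hr at 37 °C and 5% CO2, followed by ONE-Glo luminescence detection after 30 min.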
# NPC1 prom act: activators of NPC1 promoter; Huh7 NPC1 promoter luciferase reporter, 24 h; AID 485313; Potency, µM (series often up to 9.22 µM), for inactives: top-dose activation, usual class: activators; hit rate 2.4% among 320,000; further: % of control where 0% means no effect; nearly all actives have a fitted effect of over 60% in size
#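 Huh7 cells stably carrying NPC1 promoter–luciferase, plated in Opti-MEM with 10% FBS for 2 h, were exposed to compound in DMSO for 24 h at 37 °C; luciferase reagent was added for 10 min and luminescence read.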
# KinaseGlo FLuc: counter-screen: inhibitors of Kinase-Glo firefly luciferase; Potency, µM (doses to about 38.3 µM), inactives show top-dose activity change, negative = inhibition, usual class: inhibitors; hit rate 0.28% among 200,000; Kinase-Glo luciferase, ATP luminescence, 8 min; further: on the % scale 0 is the no-effect control and ±100 the full control effect; nearly all actives have a fitted effect of over 60% in size
#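 Light output from Kinase-Glo luciferase with luciferin and 10 uM ATP in 50 mM imidazole pH 7.2, KCl, MgCl2, Tween 20, BSA; compound pin-delivered, 8-min ambient incubation, then luminescence read.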
# FLuc counter: counter-screen for miR-21 project: firefly luciferase inhibitors or activators | AID 588342 | purified FLuc, Km substrates, luminescence inhibition | Potency, µM (doses to about 57.5 µM), for the others: at the top dose activity change, negative = inhibition, actives largely listed as inhibitors | hit rate 6.9% among 360,000;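 further: plate controls were vehicle for no effect and reference inhibitor for full effect; nearly all actives have a fitted effect of over 55% in size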
# Target sequence (P08659 whole entry, looked up): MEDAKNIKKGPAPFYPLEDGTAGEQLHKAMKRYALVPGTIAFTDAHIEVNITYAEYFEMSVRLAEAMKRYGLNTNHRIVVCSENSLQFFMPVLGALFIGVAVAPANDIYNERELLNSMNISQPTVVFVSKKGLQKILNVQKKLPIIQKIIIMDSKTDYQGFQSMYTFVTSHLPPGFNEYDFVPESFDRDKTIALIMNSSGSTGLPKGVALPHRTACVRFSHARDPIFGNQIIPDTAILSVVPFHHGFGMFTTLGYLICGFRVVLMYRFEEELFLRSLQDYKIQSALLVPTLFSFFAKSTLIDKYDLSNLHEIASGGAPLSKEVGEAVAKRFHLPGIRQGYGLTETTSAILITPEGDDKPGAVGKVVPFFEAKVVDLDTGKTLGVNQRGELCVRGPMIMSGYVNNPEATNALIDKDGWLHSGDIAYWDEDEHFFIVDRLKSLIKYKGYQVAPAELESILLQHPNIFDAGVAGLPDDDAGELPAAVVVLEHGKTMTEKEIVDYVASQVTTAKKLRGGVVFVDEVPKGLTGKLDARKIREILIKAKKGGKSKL
#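 Biochemical qHTS of compounds, final roughly 60 µM downward over six points, against 10 nM purified firefly luciferase using Km concentrations of substrates (10 uM D-luciferin, 10 uM ATP) in Tris acetate pH 7.5 buffer; luminescence output.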
# Rab9 prom act: Rab9 promoter activation; Potency, µM (highest dose often 9.22 µM), for the others: at the top dose activation, negative = inhibition, usual class: activators; Huh7 Rab9 promoter-luciferase reporter, luminescence, 24 h; hit rate 2.8% among 320,000; AID 485297; further: % of control where 0% means no effect; nearly all actives have a fitted effect of over 60% in size
#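 Measured in stably transfected Huh7 cells bearing a Rab9 promoter–luciferase construct: 24 h compound treatment at 37 °C, followed by luminescence detection.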
# SMN2 splice enh: enhancers of SMN2 splice variant expression. HEK293 SMN2-luciferase splicing reporter, luminescence, 30-36 h. Potency, µM (highest dose often 46.1 µM), inactives show at the top dose activity change, positive = activation, hits mostly activators. hit rate 2.8% among 210,000; further: % of control where 0% means no effect; nearly all actives have a fitted effect of over 55% in size
#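 HEK293 cells carry an SMN2 minigene-luciferase reporter in which exon 7 inclusion puts luciferase in frame. Cells were seeded at 2000 cells/well, attached for 10-12 hours, then exposed to compounds for 30-36 hours at 37C before ONE-Glo luminescence.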
# * = called active by the depositor; ? = inconclusive; / = not tested or not shown; [ ] = remark or other dose. The call rests on the fitted dose curve; in most records, active means well fitted curve in the direction sought with a large enough effect; inconclusive means small, poorly fitted or top-dose-only effect, or another doubt; inactive means no such curve, though single readings can be large; an effect the other way counts as inactive or inconclusive. Potency means the concentration at half of the fitted maximal effect.
SMILES,ELG1 genotox,NPC1 prom act,KinaseGlo FLuc,FLuc counter,Rab9 prom act,SMN2 splice enh
COc1cc(-c2noc(CCC(=O)Nc3cc(C)ccc3C)n2)cc(OC)c1OC,/,/,/,-9%,/,-5%
Cc1ccc(C)c(NC(=O)CCc2c(C)nn(-c3ccc(N4CCCC4)nn3)c2C)c1,/,/,/,0%,/,/
O=C(CCC1N=C2c3ccccc3N=C(SCc3ccc(F)cc3)N2C1=O)NCCc1ccccc1 (configuration not stated),/,/,/,2%,/,/
N/C(=N\OC(=O)CC1CCCCC1)c1cccc([N+](=O)[O-])c1,2%,-1%,0%,6µM*,-4%,-27%
COc1cccc(OCc2cc(C(=O)N(C)C3CCOCC3)no2)c1,0%,-1%,/,2%,13%,/
CCOC(=O)C(=Cc1ccc(-c2ccsc2C(=O)OC)o1)C(=O)OCC,-11%,-3%,-2%,19µM*,3%,-11%
COc1ccc(-c2cc3ncc(C(C)=O)c(C)n3n2)cc1,?,2.2µM*,-4%,?,1.3µM*,11µM*
O=C(Nc1ccc2nc(-c3cccnc3)[nH]c2c1)c1ccccc1F,8%,1%,-1%,15µM*,8%,0%
O=C1N(Cc2cccc(C(F)(F)F)c2)c2ccccc2S(=O)(=O)N1c1cccc(Cl)c1,/,/,/,1%,/,/
COc1ccc(-c2csc(/N=C/N(C)C)n2)cc1OC,?,24%,4%,?,27%,28%
Nc1nc(Cl)nc2c1ncn2[C@@H]1O[C@H](COP(=O)(O)OP(=O)(O)OP(=O)(O)O)[C@@H](O)[C@H]1O,/,1%[46.1 µM],/,/,-4%[46.1 µM],/
COc1ccc(-n2c(=O)c3sc4ccccc4c3n(CC(=O)NC3CCCCC3)c2=O)cc1,/,/,/,-2%,/,-15%
CC1CCN(C(=O)CSc2nc3ccccc3s2)CC1,12µM*,2.8µM*,14%,12µM*,2.8µM*,?
Nc1ccc2nc(SCc3cccc(F)c3)sc2c1,?,?,0%,4.8µM*,4.5µM*,13µM*
Cc1nc2nc(-c3cccnc3)[nH]n2c(=O)c1Cc1ccccc1,11%,-2%,-1%,?,12%,15%
COc1ccc(C(=O)COC(=O)c2ccco2)cc1,?,?,-24%,1.1µM*,3%,12%
Cc1ccc2c(Sc3ccc(Cl)cc3)c(C(=O)N3CCCCC3)[nH]c2c1,/,/,/,-1%,/,/
COC(CNC(=O)c1ccc2nc(-c3ccccc3)c(-c3ccccc3)nc2c1)OC,-4%,-2%,2%,-14%,-3%,-10%
Cc1ccc2nc(-c3cccc(S(=O)(=O)N4CC(C)OC(C)C4)c3)cn2c1 (configuration not stated),?,1%,/,13µM*,-2%,/
COc1ccc(-c2nc3ccccc3s2)cc1NC(=O)COc1cccc(C)c1,/,/,/,?,/,2.8µM*
CC1CCN(C(=O)CN2C(=O)c3ccccc3S2(=O)=O)CC1,?,3.5µM*,1%,-10%,2.5µM*,-5%
CCC(=O)N1c2ccccc2CC1C(=O)NCCc1ccccc1Cl (configuration not stated),/,/,/,1%,/,/
Cc1cc(Br)ccc1NC(=O)COc1cc(=O)n(C)c2ccccc12,/,/,/,-14%,/,4%
COc1ccc(NS(=O)(=O)NC(=O)c2c(C)n(C)c3ccccc23)cc1,3%,0%,/,-7%,0%,/
COc1cccc(C(=O)Nc2cc(NC(=O)c3cccs3)ccc2C)c1OC,-14%,-2%,/,21µM*,3%,/
SMILES,ELG1 genotox,NPC1 prom act,KinaseGlo FLuc,FLuc counter,Rab9 prom act,SMN2 splice enh
Cc1nn(-c2ccc(N3CCCCC3)nn2)c(C)c1CCC(=O)Nc1cc(F)ccc1F,3%,?,/,4.8µM*,?,/
CN(C)c1cc(O)c(C(=S)Nc2ccccc2)c(N(C)C)c1,-4%,24%,1%,24µM*,20%,5%
Cc1cnn(-c2cc(N/N=C/c3ccccc3)ncn2)c1,2%,15%,-7%,?,2%[1.84 µM],-1%
CCOc1ncccc1C(=O)OCc1ccc(C(=O)OC)cc1,?,10%,-6%,?,-15%,14µM*
COc1ccc2cc(C(=O)c3ccccc3)c(=O)oc2c1,?,?,-3%,?,?,-7%
CCCCC(CC)CNC(=O)c1ccc(Cn2c(=O)[nH]c3cc(OC)c(OC)cc3c2=O)cc1 (configuration not stated),/,/,/,3%,/,-6%
O=C(N/N=C/c1ccc(OCc2ccc(F)cc2)cc1)c1ccccc1,11%,9%,3%,-4%,-2%,7%
CCCn1nc(NC(=O)c2cccs2)c2cc3cc(OC)ccc3nc21,19%,5%,-3%,11µM*,6%,22%
CCn1nnnc1SCC(=O)Nc1nc2ccc(OC)cc2s1,2%,23%,0%,12µM*,20%,20%
Cc1ccc(S(=O)(=O)c2nnn3c2nc(N2CCCC(C)C2)c2cc(Cl)ccc23)cc1C (configuration not stated),/,/,/,0%,/,-6%
Cc1cccc(C(=O)NCCNC(=O)c2ccco2)c1,4%,-1%,/,0%,3%,/
CCc1nc2c(oc3ccccc32)c(=O)[nH]1,5%,24%,-10%,?,23%,6%
Cc1ccc(CSc2nnc(NC(=O)C3=COCCO3)s2)cc1,9%,10%,/,27µM*,3%,/
Cc1cc(SCC(=O)c2ccccc2)nc(=O)[nH]1,12%[9.26 µM],2.5µM*,/,15µM*,4µM*,/
CC(C)COc1ccc(C(=O)Nc2ccccc2[N+](=O)[O-])cc1,?,?,-3%,?,?,16µM*
Cc1ccc(-c2nc(-c3ccncc3)no2)cc1Cl,?,2µM*,/,2.7µM*,3.2µM*,/
COc1ccc(-c2nc(SCC(=O)NC3CCCC3)c(-c3ccccc3)[nH]2)cc1OC,/,/,/,19µM*,/,9%
Cc1cc(C)nc(NC(=O)/C=C/c2ccc3c(c2)OCO3)c1,?,3.2µM*,?,2.1µM*,2.5µM*,/
COc1ccc(OC)c(/C=C/C(=O)c2ccc(Cl)cc2)c1,1%,-2%,-1%,11µM*,-5%,-32%
CN(C)CCNC(=O)CCCn1c(=O)c2cccn2c2ccccc21,/,/,/,15µM*,/,/
COCCNc1nnc(SC(C)C(=O)Nc2c(C)n(C)n(-c3ccccc3)c2=O)s1 (configuration not stated),-2%,-3%,/,7%,0%,/
COc1ccc(OCc2cc(C(=O)NCC(C)(C)N3CCOCC3)no2)c(Cl)c1,-3%,4%,/,?,17%,/
COC(=O)c1cc(Nc2cc(C)c3c(O)cccc3n2)cc(C(=O)OC)c1,-6%,10%,/,?,0%,/
